# Laboratory results as given in PubChem BioAssay AID1671187 (National Center for Advancing Translational Sciences (NCATS), 2021).
# Some of the results follow. Records with an inconclusive call do not appear. The source made the active and inactive calls. Calls come from the whole dose curve; as a rule, active = well fitted inhibition curve with a large enough effect; inconclusive = small, poorly fitted or top-dose-only effect; inactive = flat fitted curve, though single readings scatter.
# Target: Alanine aminotransferase 2 (Homo sapiens) (UniProt Q8TD30)
# Sequence (Q8TD30 whole entry, looked up): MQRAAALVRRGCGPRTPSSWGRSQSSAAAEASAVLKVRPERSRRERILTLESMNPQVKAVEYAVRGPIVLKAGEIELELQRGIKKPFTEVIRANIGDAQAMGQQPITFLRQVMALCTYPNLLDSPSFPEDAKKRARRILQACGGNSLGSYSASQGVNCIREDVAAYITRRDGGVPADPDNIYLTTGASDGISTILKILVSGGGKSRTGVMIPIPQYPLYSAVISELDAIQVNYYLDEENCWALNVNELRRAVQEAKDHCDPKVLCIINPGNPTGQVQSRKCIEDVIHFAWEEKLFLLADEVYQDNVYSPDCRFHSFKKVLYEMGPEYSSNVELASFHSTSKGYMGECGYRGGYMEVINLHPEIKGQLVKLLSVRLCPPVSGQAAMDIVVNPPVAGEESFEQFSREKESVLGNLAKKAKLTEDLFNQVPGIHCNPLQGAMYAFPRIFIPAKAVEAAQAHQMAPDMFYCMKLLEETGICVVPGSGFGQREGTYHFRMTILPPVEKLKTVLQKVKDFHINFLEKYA
# Test: Confirmatory qHTS assay for inhibitors of Glutamate pyruvate transaminase 2 (GPT2)
# Settings: GPT2 enzyme, coupled Amplex Red pyruvate fluorescence
# Protocol: Assay Provider: Zhenghe John Wang Ph.D. Case Western Reserve University, Cleveland OH Glutamate pyruvate transaminase 2 (GPT2) catalyzes the reversible transamination of glutamate and pyruvate to provide a-ketoglutarate and alanine. We have optimized an assay for GPT2 enzymatic activity that couples pyruvate formation to detection of fluorescence using an established pyruvate oxidase/horseradish peroxidase / Amplex Red system. Screening conditions were 250uM a-KG, 2mM L-alanine, and 0.006 ng/uL GPT2 in 4 uL of solution; 2 uL of Amplex reaction mix (outlined below) were added so that final concentrations of Amplex reagents in 6 uL were 0.2mM ThPP, 0.2U/mL PO, 1 U/mL HRP, and 15 uM Amplex.
# NOTE: The volume of GPT2 in the system depended on the activity of it. The activity could be different in every batch. Batch testing the GPT2 activity was done prior to the assay. Full plate assay with automation as the following protocol: 1. Dispense 2ul of GPT2 enzyme (0.012 ng/ul) into columns 3-48, 2ul of GPT2 buffer (ddH2O with 110mM KCl, 10mM NaCl, 2mM MgCl2, 20mM HEPEs, 0.01% tween-20, 0.1% BSA, 5mM DTT ) into columns 1-2 as a positive control. 2. […] Read at Tecan: Excitation filter 560(10) nm, Emission filter 590 (10) nm Reagents preparation: 1. […]
row,SMILES,Potency
1,CNC(=O)c1ccccc1Nc1nc(Nc2ccc(N3CCOCC3)cc2OC)ncc1Cl,1.72 µM (active)
2,CN1CCOc2c(C(=O)NCCN3CCNC3=O)cc(Nc3cccnc3)cc21,4.98 µM (active)
